About 3,100 (6.6%) of roughly 47,000 compounds were called active. Only a selection was taken, and actives are over-represented in it overall. Values without a mark were called inactive. No stated cut-off is given here; in the data, active means inhibition above about 30%; inactive means the rest.
What follows are molecules tested against Ubiquitin carboxyl-terminal hydrolase 17-like protein 5 (Homo sapiens) (UniProt A8MUK1) (assay: blocks human USP17 ubiquitin-rhodamine cleavage (AID 1645855)). Conditions: purified USP17, Ub-rhodamine cleavage fluorescence, 3 h; at 50 µM; active compounds read high.
Ubiquitin carboxyl-terminal hydrolase 17-like protein 5 (Homo sapiens), sequence (A8MUK1 whole entry, looked up): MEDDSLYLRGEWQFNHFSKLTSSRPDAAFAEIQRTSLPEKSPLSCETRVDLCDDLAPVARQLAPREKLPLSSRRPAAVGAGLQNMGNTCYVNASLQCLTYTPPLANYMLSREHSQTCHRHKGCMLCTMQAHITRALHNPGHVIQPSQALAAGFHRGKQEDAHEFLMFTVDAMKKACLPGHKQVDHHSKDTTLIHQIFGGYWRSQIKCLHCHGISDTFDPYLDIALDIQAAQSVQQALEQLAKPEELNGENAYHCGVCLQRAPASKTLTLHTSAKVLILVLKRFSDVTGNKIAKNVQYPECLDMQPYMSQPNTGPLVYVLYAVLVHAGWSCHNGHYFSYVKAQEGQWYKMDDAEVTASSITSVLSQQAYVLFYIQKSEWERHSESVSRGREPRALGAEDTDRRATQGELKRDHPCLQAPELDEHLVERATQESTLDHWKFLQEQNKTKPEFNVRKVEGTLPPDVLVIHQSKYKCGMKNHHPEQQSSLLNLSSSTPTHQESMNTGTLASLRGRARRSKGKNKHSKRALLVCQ
`Cc1ccc(-c2nc(-c3cccc(-c4ccnn4C)c3)no2)cc1` gave an inhibition of 5.04%.
In the case of `Nn1c(SCC(=O)Nc2ccccc2F)nnc1-c1n[nH]c2c1CCC2`, the inhibition is reported as 41.7% (active).
For `COc1ccc(CCNC(=O)c2ccccc2OCc2ccc(F)cc2)cc1`, the inhibition was 16.7%.
In the case of `COc1ccc(CC(=O)Nc2ccc3c(c2)CN(C(=O)c2ccco2)CC3)cc1`, the inhibition is reported as 46.1% (active).
In the case of `Cc1cccc(-c2noc(Cc3nnc(-c4ccccc4)o3)n2)c1`, the inhibition is reported as -20.8%.
`CCCN1CCN(c2ccc(C(=O)O)cc2NS(=O)(=O)c2cc(F)ccc2F)CC1` showed an inhibition of 10.4%.
`O=c1[nH]c(-c2ccccn2)nc2c1CCN(Cc1cnn(-c3ccc(F)cc3)c1)C2` was tested, and the inhibition was 43.5% (active).
`O=C(NC1CCCC1)C1c2cc(Br)ccc2OCC(=O)N1C1CCCC1` (centres undefined) was tested, and the inhibition was -0.00685%.
Work on `CC(=O)c1cccc(NC(=O)c2cccc(-c3nc(-c4ccccc4)no3)c2)c1` yielded an inhibition of 1.73%.
For `Cc1ccc(NC(=O)CCC(=O)N(c2ccccc2)c2ccccc2)cc1Cl`, the inhibition was 6.95%.
Molecule `O=C1NCCCCC1NS(=O)(=O)c1ccc2c(c1)CCO2` (centres undefined) has an inhibition of 2.39%.
In the case of `COc1ccc(-c2ocnc2C(=O)NCc2ccc(OC)c(OC)c2)cc1`, the inhibition is reported as -0.808%.
Molecule `Cc1cc(Nc2ccc(C(=O)NCC(C)C)cc2)n2nc(-c3cccnc3)nc2n1` has an inhibition of -7.54%.
`COc1ccc2[nH]c3c(c2c1)CCN1C(=O)N([C@@H](C)C(=O)NCC(=O)O)C(=O)[C@]31C` gave an inhibition of 9.34%.
In the case of `CSc1ncnc2c1sc1nc(-c3ccccc3)c3c(c12)CC(C)(C)OC3`, the inhibition is reported as 3.2%.
For `Cc1cc(C)c(Cn2cccc2C2=NC(Cc3ccccc3)CO2)c(C)c1` (centres undefined), the inhibition was 7.3%.
`CC(C)(C)C(=O)Nc1ccc(SCc2nnc(-c3ccccc3)o2)cc1` gave an inhibition of 2.2%.
`COc1ccc(C2C3=C(CC(c4ccc(Cl)cc4)CC3=O)Nc3ccccc3N2C(=O)c2ccc(Cl)c(Cl)c2)cc1` (centres undefined) gave an inhibition of -7.25%.
With `O=C(Cc1c[nH]c2ccccc12)N1CCc2cc(-c3ccno3)ccc21` the inhibition was -26.7%.
`CCOC(=O)c1c(S(=O)(=O)NCC(=O)Nc2ccc(C)cc2)c(C)n(C)c1C` was tested, and the inhibition was -20.2%.
For `Cc1ccc(-c2nnc(NC(=O)C(c3ccccc3)c3ccccc3)o2)c(C)c1`, the inhibition was 2.51%.
Molecule `O=C(NCCc1ccc(F)cc1)N1CC[C@@H]2CN(Cc3ccncc3)S(=O)(=O)[C@@H]2CC1` has an inhibition of -15.9%.
Molecule `CC(C)C(=O)Oc1cn(CCCN2CCCC2=O)c2nc(C(C)C)n3c4ccccc4nc3c12` has an inhibition of -84.6%.
With `O=C(Nc1ccc(F)cc1)C1CCCN(C(=O)c2cc(-c3ccccn3)n[nH]2)C1` (centres undefined) the inhibition was -40%.
In the case of `O=C(Cn1cc(S(=O)(=O)Cc2ccccc2Cl)c2ccccc21)N1CCCCCC1`, the inhibition is reported as 42% (active).
In the case of `CCCc1cc(=O)oc2cc(OC(=O)C3CCN(C(=O)c4ccc(Cl)cc4)CC3)ccc12`, the inhibition is reported as 10.2%.
`COc1ccccc1CN1C(=O)c2cc3occc3n2CC1(C)C(=O)NC1CCCCC1` (centres undefined) was tested, and the inhibition was 6.42%.
`CN1CCc2c(sc3nc(SCCc4ccccc4)n(-c4ccccc4)c(=O)c23)C1` was tested, and the inhibition was 41.9% (active).
Work on `O=C(CC1C(=O)OCCN1Cc1ccccc1)Nc1cccc(F)c1` (centres undefined) yielded an inhibition of -10.1%.
`CC(=O)Nc1ccc(C(=O)CSc2nc3ccc(C)cc3[nH]2)cc1` showed an inhibition of 12.1%.
For `Cc1cccc(C)c1NS(=O)(=O)c1ccc(N2CCCC2=O)cc1`, the inhibition was -8.71%.
In the case of `COc1c(O)c2c3c(c1O)C(=O)[C@@]1(O)C(=C3C(C)=CC2=O)O[C@@H](C)C1(C)C`, the inhibition is reported as 37.6% (active).
In the case of `COc1ccc(N(Cc2cc(=O)[nH]c3ccccc23)C(=O)c2ccc(Cl)cc2)cc1`, the inhibition is reported as 39.6% (active).
With `Cc1ccc(CNC(=O)CC(c2ccccc2)c2ccccc2)cc1` the inhibition was 24.3%.
For `O=C(NCCc1c[nH]c2ccccc12)c1cc2cc(Cl)ccc2o1`, the inhibition was 23%.
Molecule `CCCOc1ccc(C2CN3C(=O)N(c4cccc(C(C)=O)c4)C(=O)[C@]3(C)c3[nH]c4ccccc4c32)cc1OCC` (some centres undefined) has an inhibition of 2.94%.
In the case of `N#Cc1ccccc1NC(=O)c1cccc2c1SCCC2=O`, the inhibition is reported as 8.87%.
Molecule `COc1ccc(NC(=O)CCN2C(=O)c3cccnc3Sc3ccccc32)cc1` has an inhibition of 0.608%.
Work on `COc1ccccc1NC(=O)c1cccc(S(=O)(=O)N2CCc3ccccc32)c1` yielded an inhibition of -7.94%.
With `Cc1ccc(F)cc1NC(=O)CN(C)Cc1ccc2c(c1)OCO2` the inhibition was 1.53%.
In the case of `CC(=O)Nc1ccc(-n2cnc(C(=O)NCc3ccc(C)cc3)c2)nc1`, the inhibition is reported as 64.2% (active).
Molecule `COc1ccc(C(=O)Nc2ccc(N)cn2)cc1` has an inhibition of 12%.
With `COc1ccc(CNC(=O)c2ccccc2-c2ncc(-c3ccccc3)o2)cc1` the inhibition was 37.9% (active).
For `COc1cccc(N2CCN(C(=O)Nc3ccc4c(c3)NC(=O)CO4)CC2)c1`, the inhibition was 45% (active).
Molecule `O=C(c1sc(N2CCCCC2)nc1-c1ccccc1)c1c[nH]c2ccccc12` has an inhibition of -31.2%.
Work on `CC(NC(=O)CN1C(=O)C2CCCN2C(=O)c2ccc(F)cc21)c1ccccc1` (centres undefined) yielded an inhibition of -12.4%.
For `CC(C)NC(=O)CN1C(=O)CC(C)Sc2ccc(S(=O)(=O)N3CCCCC3)cc21` (centres undefined), the inhibition was 43.8% (active).
Work on `COc1ccc2[nH]cc(CCNC(=O)Cc3csc(-c4cc(OC)c(OC)c(OC)c4)n3)c2c1` yielded an inhibition of 8.14%.
`Cc1ocnc1C(=O)N[C@@H]1C[C@@H](Oc2ccccc2)[C@H](O)[C@H]1N1CCOCC1` gave an inhibition of 9.29%.
For `O=C(C1CCN(S(=O)(=O)c2ccc(Cl)cc2)CC1)N1CC[C@@]2(O)CCCC[C@H]2C1`, the inhibition was -1.48%.
In the case of `COc1ccc(CCNC(=O)Cn2c(=O)n(CC3CCC(C(=O)NC4CCCC4)CC3)c(=O)c3ccccc32)cc1OC` (centres undefined), the inhibition is reported as 9.89%.
`CCCNC(=O)c1nn(-c2ccc(F)cc2)c2c1CCCCC2` gave an inhibition of 3.82%.
`CCOC(=O)c1cc(C)nc2c1c(=O)n(Cc1nc(-c3ccccc3)oc1C)c(=O)n2C` showed an inhibition of -6.3%.
Work on `COc1ccccc1CNC(=O)c1c(O)c2cccnc2n(-c2ccccc2)c1=O` yielded an inhibition of -4.34%.
For `O=C(Cn1c(-c2nc(-c3ccc(F)cc3)no2)cccc1=O)N1CCCC1`, the inhibition was 33% (active).
Work on `Cc1ccc(C)c(N2CCN(C(=O)CCC(=O)Nc3ccc4nc(N5CCN(C)CC5)cc(C)c4c3)CC2)c1` yielded an inhibition of -11.5%.
With `Cc1cccc(NC(=O)c2csc(-c3cn(C)c4ncccc34)n2)c1` the inhibition was 2.63%.
`COc1ccc(NS(=O)(=O)c2cc(NC(=O)CC(=O)c3ccc([N+](=O)[O-])cc3)ccc2C)cc1` was tested, and the inhibition was 39.9% (active).
`COc1ccc(NS(=O)(=O)c2cc(NC(=O)/C=C/c3cccc(OC)c3)ccc2OC)cc1` showed an inhibition of -3.35%.
For `C[C@H](NC(=O)c1ccc2c(c1)OCO2)c1nc2cc(-c3ccc(F)cc3)ncn2n1`, the inhibition was 35% (active).
Work on `CC1Oc2ccc(NC(=O)c3ccc4c(c3)CCC4)cc2NC1=O` (centres undefined) yielded an inhibition of -11%.
`O=C(Cn1cccc(-c2nc(-c3ccccc3)no2)c1=O)Nc1ccccc1F` was tested, and the inhibition was 33% (active).
With `Cc1nc(CCN2CCN(Cc3ccccc3)CCC2=O)no1` the inhibition was 9.08%.
For `COC(=O)c1sc(-c2ccccc2)cc1NC(=O)c1ccc(C)cc1`, the inhibition was 8.72%.
`Cc1c(Cc2ccccc2)sc(NC(=O)c2cccnc2)c1C(N)=O` gave an inhibition of 10.7%.
Molecule `Cc1nc(NCc2ccco2)nc2c1COCC21CCN(C(=O)C(C)(C)C)C1` (centres undefined) has an inhibition of -22.1%.
With `c1ccc(-c2ccc(NCc3ccc4c(c3)OCO4)nn2)cc1` the inhibition was 71.6% (active).
With `CN1CCN(c2nc3c(s2)CN(C(=O)c2ccccc2)CC3)CC1` the inhibition was -15.2%.
`O=C(COC(=O)c1ccc2[nH]c3c(c2c1)CCCC3)Nc1ccc(N2CCOCC2)cc1` was tested, and the inhibition was 31% (active).
`Cc1nnc(C(=O)Nc2ccc(C(=O)NCc3ccccc3C)cc2)s1` was tested, and the inhibition was 68.1% (active).
In the case of `COc1cccc(-c2nnc(-c3ccccc3NS(=O)(=O)c3ccc(C)cc3)o2)c1`, the inhibition is reported as 15.5%.
With `O=c1c2ccccc2n(Cc2ccccc2Cl)c(=O)n1Cc1ccco1` the inhibition was -8.56%.
`Cc1nn(-c2ccccc2)c(C)c1S(=O)(=O)N1CCN(c2ccccn2)CC1` showed an inhibition of -17.2%.
In the case of `O=C(COc1ccc2ccccc2c1)NCc1nnnn1-c1ccc(Cl)cc1`, the inhibition is reported as 49.4% (active).
In the case of `Cc1cc(-c2nnc(SCC(=O)Nc3ccc(Br)c(C)c3)n2N)n[nH]1`, the inhibition is reported as 23.4%.
For `COc1ccccc1-c1nc(-c2ccc(-n3cccn3)nc2)no1`, the inhibition was 2.48%.
`Cc1cccc(NC(=O)C2CN(S(C)(=O)=O)c3ccccc3O2)c1C` (centres undefined) was tested, and the inhibition was -4.9%.
`CN(C)C(=O)C1CN(Cc2cccc(C#N)c2)Cc2ccnn2C1` (centres undefined) gave an inhibition of -3.45%.
Molecule `c1ccc(Nc2cc(CC3CCN(Cc4cnc[nH]4)CC3)ncn2)nc1` has an inhibition of -12.1%.
For `COc1ccccc1NC(=O)Nc1ccc(CCc2nc3ccccc3[nH]2)cc1`, the inhibition was -12.4%.
`O=C(Nc1cc(Cl)ccc1F)c1cnc(-c2ccccc2)nc1-c1ccncc1` gave an inhibition of -172%.
With `O=C(Cn1cccc(S(=O)(=O)N2CCCC2)c1=O)Nc1ccccc1` the inhibition was -38%.
Work on `Cc1ccc(Cc2nc(CC(=O)Nc3ccc(F)cc3F)n[nH]2)cc1` yielded an inhibition of 12.8%.
In the case of `Cc1nn2c(S(=O)(=O)NCc3ccccc3F)c(C)nc2s1`, the inhibition is reported as 18.9%.
`Cc1nn(-c2ccccc2)c2c1c(C)c(CCC(=O)N1CCN(c3ccc(F)cc3)CC1)c(=O)n2C` showed an inhibition of 5.08%.
`Cc1ccc(S(=O)(=O)CC(=O)Nc2sc(C)c(C)c2C(N)=O)cc1` gave an inhibition of -27.2%.
`O=C(CCc1nnc2ccc(N3CCCC3)nn12)NCc1ccc(F)cc1` gave an inhibition of 11.5%.
Molecule `COc1cnc(-c2ccccn2)nc1Sc1ccc(Cl)cc1Cl` has an inhibition of -0.938%.
With `N#Cc1ccc(NC(=O)Nc2cccn(Cc3ccccc3F)c2=O)cc1` the inhibition was 93.3% (active).

— PubChem BioAssay AID1645855 (Buhrlage Lab, Dana-Farber Cancer Institute and Novartis …, 2021)
